From PubChem BioAssay
Most compounds without a hit are left out; they make up all but 13% or so of the library.
HCMV antiviral: human cytomegalovirus inhibition; HFF cells, HCMV-luciferase reporter, 72 h; stronger effect = lower value; activity change, negative = inhibition, % at 57.5 µM; 410,000 compounds, 4.5% hits; AID 1259415; in the data active = activity change below about -60%; inconclusive = no clear call, values can overlap the other calls; inactive = above about -39%
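Human foreskin fibroblasts infected with luciferase-reporter HCMV at MOI 1 PFU/cell, compounds at two doses. Luciferase measured 72 h post infection; normalized to buffer-only basal and Salinomycin (10uM) controls.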
Pf growth 48h: P. falciparum growth inhibition at 48 hours (one generation); P. falciparum luciferase growth in erythrocytes, 48 h; Potency, µM (highest dose often 28.7 µM), usual class: inhibitors; AID 504832; 310,000 compounds, 5.9% hits
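Luciferase-expressing P. falciparum in infected erythrocytes (2% hematocrit, 0.1% parasitemia final) in RPMI 1640/0.5% Albumax were exposed to compound for 48 hours at 37 C, 5% CO2; growth read as luminescence.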
HCV inh: HCV inhibition; Huh7.5.1 HCVcc-Cre infection, luciferase reporter, 44 h; Potency, µM (series often up to 41.8 µM), usual class: inhibitors; 340,000 compounds, 3.4% hits
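Infectious HCV cell culture screen: compound-treated cells (1,000/well, pre-plated 4 h) are infected with HCVcc-Cre at roughly 0.5 moi and grown 44 h. Infection is quantified by luciferase signal after 15 min substrate incubation at room temperature.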
Pf growth 96h: inhibits malaria parasite growth, 96 h. P. falciparum luciferase reporter growth, 96 h. 320,000 compounds, 6.9% hits. Potency, µM (highest dose often 28.7 µM), usual class: inhibitors
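Erythrocytes infected with luciferase-expressing P. falciparum were dispensed at 2% hematocrit and 0.05% parasitemia (final), then incubated with compounds 96 hours at 37 C in 5% CO2. Luminescence after detection reagent addition reported growth.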
Hits are given with their value; 0 = inactive; ? = inconclusive; - = no result given; ! = a repeat was not active; [ ] = another dose, or the depositor's remark. Unless noted, calls follow the shape of the dose curve; as a rule, active = well fitted inhibition curve with a large enough effect; inconclusive = small, poorly fitted or top-dose-only effect, or another doubt; inactive = no such curve, though single readings can be large or run the other way.

SMILES	HCMV antiviral	Pf growth 48h	HCV inh	Pf growth 96h
CN(C(=O)c1ccc(NC(=O)c2ccco2)cc1)c1ccccc1	0	0	0	0
CN1CCN(C(=O)CCCN2C(=O)/C(=C/c3cccc(Br)c3)SC2=S)CC1	-84.5	?	6.31µM	0
CCOc1cccc2sc(NC(=O)c3ccc(Br)s3)nc12	0	-	?	7.4µM
COc1ccc(/C=N/Nc2cc(N3CCCC3)nc(N3CCCC3)n2)cc1	-76	?	7.1µM	?
COc1ccc2c(c1)C(=O)N1[C@H]3c4cc(Cl)ccc4OC[C@@H]3[C@H](c3ccccc3)[C@]1(C)C(=O)N2	-60	-	?	-
O=C(CCCn1c(=O)c2sccc2n(Cc2ccc(F)cc2Cl)c1=O)NCc1ccc2c(c1)OCO2	0	-	-	-
CCN(C(=O)c1ccc(NC(=O)C2CCCCC2C(=O)O)cc1)c1ccccc1 (stereo unspecified)	0	-	-	-
CCOc1ccccc1-c1nc(CN2CCCN(C(=O)c3ccco3)CC2)c(C)o1	-101	?	-	0
CCN(CC)C1CCN(Cc2c(C(=O)N3CCCCCCC3)nc3ccc(Cl)cn23)C1 (stereo unspecified)	0	?	0	12µM
COc1ccc(-c2cc3nc(C)c(CCC(=O)N4CCN(c5ccc(F)cc5)CC4)c(C)n3n2)c(OC)c1	0	-	-	-
Fc1ccccc1CCNc1c2c(nc3ncnn13)CCCC2	-77.4	0	?	0
O=C(c1cc(-c2cccnc2)nc2ccccc12)N1CCCc2ccccc21	?	?	?	10µM
CN1C(=O)C(=Cc2cccnc2)C(=O)N(C)C1=O	0	0	0	0
Cc1c(C(=O)NCc2ccc3c(c2)OCO3)oc2ccc(S(=O)(=O)N3CCCCCC3)cc12	0	13.1µM	?	?
C=CCC(CC=C)(CNC(=O)C(=O)Nc1cccc(C(F)(F)F)c1)c1ccccc1	0	-	-	-
S=C(NCCN(C1CCCCC1)C1CCCC1)Nc1cccc(Cl)c1	-85	2.9µM	13µM	0
COc1ccc(CNC(=O)CN2C(=O)C(c3ccccc3)Oc3cccnc32)cc1 (stereo unspecified)	0	0	0	?
COc1ccc(CCC(=O)NNC(=O)c2cccs2)cc1	0	0	0	0
COc1ccc(N2C(=O)C3C(C2=O)C(C(=O)c2ccc(Cl)cc2)N2CCCC32)cc1 (stereo unspecified)	-60	?	0	?
O=C(OCn1ncc(Cl)c(Cl)c1=O)c1ccccc1Cl	-103	0	4µM	0
O=[N+]([O-])c1cccc(/C([O-])=C(/C(=S)Nc2cccc3ccccc23)[n+]2ccccc2)c1	0	9.3µM	?	?
CCCCN(CC)CCNC(=O)Cn1cc2c(n1)-c1c(oc(C(=O)N3CCCC3)c1C)CC2	-61!	?	0	?
COc1cccc(C(=O)/C=C/Nc2ccc(S(=O)(=O)Nc3cnc4ccccc4n3)cc2)c1	0	0	0	0
COC(=O)c1[nH]c2ccc(C)cc2c1NC(=O)CN1CCc2cc(OC)c(OC)cc2C1	0	?	10µM	?
Cc1ccc(CNC(=O)c2cc(C3CC3)nc3c2cnn3C(C)C)cc1	0	13µM	?	?
SMILES	HCMV antiviral	Pf growth 48h	HCV inh	Pf growth 96h
CC1(C)CC2CC(C)(CN2S(=O)(=O)c2cccc(C(N)=O)c2)C1 (stereo unspecified)	0	?	0	?
CCn1c(/C=C/N(C(C)=O)c2ccccc2)[n+](CC)c2ccc(Cl)cc21	0	2.1µM	0	0
Cc1cccc(N2CCN(C(=O)c3nn(C)c4c3CSc3ccccc3-4)CC2C)c1 (stereo unspecified)	-61.6	-	-	-
N#Cc1cccc(C(=O)C(=O)N2CCN(C(=O)OCc3ccccc3)CC2)c1	0	-	-	-
CCN(CC)S(=O)(=O)c1cc(C(=O)Nc2ccncc2)ccc1Cl	-87	?	?	0
CCC(C)C(NC(N)=O)C(=O)Nc1ccc(S(=O)(=O)Nc2ccc(OC)cc2)cc1 (stereo unspecified)	-102	0	0	0
OCCC1CN(Cc2ccc(F)cc2Cl)CCN1CCc1ccccc1 (stereo unspecified)	0	0	0	?
Cc1cc(C(=O)C(=O)Nc2nncs2)c(C)n1-c1ccc(Cl)cc1	0	-	-	-
Cc1ccc(S(=O)(=O)N2CCN(S(C)(=O)=O)C2)cc1	0	0	0	13µM
CCCCOc1ccc(CSCCN)cc1Cl	0	0	?	0
Cc1cccn2c(=O)cc(CSc3nnc(NC(=O)c4ccc(F)cc4)s3)nc12	0	-	-	-
CCCCN(C)C(=O)C1CCCN(c2ncnc3onc(C)c23)C1 (stereo unspecified)	0	-	-	-
CCCN(CCC)C(=O)Cn1c(SCc2cccc(C(F)(F)F)c2)nc2cccnc21	0	-	-	-
CC[C@]12c3[nH]c4ccc(Cl)cc4c3CCN1C(=O)[C@@H](CC(=O)NCc1ccco1)C[C@@H]2C(=O)N1CCN(C(=O)C2CC2)CC1	0	-	0	-
CCCN1C2=NCCCN2c2ccccc21	0	0	0	?
COc1ccc(-c2noc(N3CCC(C(=O)Nc4cccc(C)c4C)CC3)n2)cc1	0	-	-	-
CCCCc1oc2ccccc2c1C(=O)c1cc(I)c(OCCN(CC)CC)c(I)c1	-63	8.3µM	0[8.37 µM]	4.1µM
CCC1Oc2ccc(C)cc2N(CC(=O)N(Cc2cccnc2)Cc2ccc(C)o2)C1=O (stereo unspecified)	0	12µM	0	0
CC1CCN(C(=O)CN2CCSc3ccc(S(=O)(=O)N(C)C)cc32)CC1	0	-	-	-
O=C(O)c1ccc(N/N=C/c2ccc(OC(=O)c3cccc(Cl)c3)cc2)cc1	-64	0	0	0
CCCCCn1c(=O)[nH]c2cc(C(=O)N3CCN(c4ccc(C(C)=O)cc4)CC3)ccc2c1=O	-74.0	?	7.94µM	11.7µM
COc1ccc(-c2c([C@H]3[C@@H]4C=CCC[C@@]4(C)C(=O)N3Cc3ccccc3)ccc3ccccc23)cc1OC	-60	5.2µM	0[8.37 µM]	5.2µM
Cc1cc2cc(CN(CC3CCCO3)C(=S)Nc3ccccc3)c(=O)[nH]c2cc1C (stereo unspecified)	-82	12µM	?	0
Nc1c(C(=O)Nc2ccc(C(=O)O)cc2)sc2nc3c(cc12)CCCC3	0	-	-	-
CCOc1ccc(NCc2cccn2-c2nnc(N3CCC(C(=O)NCCc4ccc(OCC)c(OCC)c4)CC3)s2)cc1	-80.1	-	-	-
SMILES	HCMV antiviral	Pf growth 48h	HCV inh	Pf growth 96h
COc1ccc(CN2CCN(Cc3nc4ccccc4s3)CC2CCO)c(C)c1C (stereo unspecified)	0	?	6.3µM	0
Cc1ccccc1-c1nnc(NC(=O)c2ccc(N3C(=O)CCC3=O)cc2)s1	0	0	0	9.3µM
O=C(CCS(=O)(=O)c1cccc2nonc12)Nc1c(F)cccc1F	0	-	-	-
COc1ccc(N(Cc2cc3ccccc3[nH]c2=O)C(=O)C2CCCO2)cc1 (stereo unspecified)	-65	?	0	?
COc1ccccc1C(=O)Nc1ccc(OCc2cc(=O)n3ccsc3n2)cc1	0	-	-	-
CCOc1ccc(CN2CCN(CC3=Cc4cccc(OC)c4OC3)CC2CCO)cc1 (stereo unspecified)	0	10µM	10µM	?
Cc1c(C(=O)N2CCOCC2)oc2c1C(=O)CC(C)(C)C2	0	0	0	12µM
CC1CCCC/C1=N\NC(=S)Nc1ccccc1 (stereo unspecified)	?	0	0	?
CCN(CC)C(=O)C1CCC(CNS(=O)(=O)c2cccc3cccnc23)CC1 (stereo unspecified)	0	0	0	15µM
